This note sets out measurements from PubChem BioAssay (NCI).

Molecules are shown by their SMILES. The panel holds about 83,000 compounds, 20% with a hit somewhere; the sample as a whole holds those more often.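 Single-concentration screen, 48 h exposure, 96-well plates. Endpoint: percent growth. Below 10 = active.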 Unmarked numbers belong to inactive results. Active and inactive are the calls of the source.

Test systems include NCI-H23 lung; NCI-H226 lung; NCI-H322M lung; HOP-62 NSCLC; NCI-H460 lung; HOP-92 NSCLC; NCI-H522 lung; A549/ATCC NSCLC; 786-0 renal; COLO 205 colon; DU-145 prostate; K-562 leukemia; MALME-3M melanoma; MDA-MB-231 breast; SF-268 CNS; SF-295 CNS; SF-539 CNS; UACC-257 melanoma; M14 melanoma; RXF 393 renal.
Common to all, as to test: NCI-60 one-dose screen, 48 h (100 = growth as untreated, 0 = no growth, -100 = all killed)
Common to all, as to conditions: 10 µM unless noted

`CCN(CC)CCOC(COc1cc(C)cc(C)c1)COc1cc(C)cc(C)c1`: the growth in the assay with NCI-H23 lung was 37.9%; in the assay on NCI-H226 lung, 54.4%; in the assay with NCI-H322M lung it was 48.7%; in the assay with HOP-62 NSCLC, 54.3%; with NCI-H460 lung it was 9.62% (active); in the assay on HOP-92 NSCLC it was 22.7%. In addition, the growth with NCI-H522 lung was 35.4%; in the assay with A549/ATCC NSCLC it was 47.8%; in the assay on 786-0 renal, 44.9%; in the assay with COLO 205 colon it was -15.8% (active); with DU-145 prostate, 48.1%; with K-562 leukemia, 2.57% (active). The growth in the assay with MALME-3M melanoma was 13.6%; with MDA-MB-231 breast, 23.8%; in the assay with SF-268 CNS it was 56.6%; in the assay with SF-295 CNS, 48.9%; in the assay on SF-539 CNS, 61.9%; in the assay with UACC-257 melanoma, 65.1%. Besides, the growth with M14 melanoma was 7.46% (active).

With `COc1cc2nc(-c3ccc(C#N)cc3)[nH]c(=O)c2cc1OC`, the growth in the assay on NCI-H23 lung is 104%; with NCI-H226 lung, 91.4%; with NCI-H322M lung, 211%; with HOP-62 NSCLC, 92.8%; with NCI-H460 lung, 105%; with HOP-92 NSCLC, 127%. Moreover, the growth with NCI-H522 lung is 104%; in the assay on A549/ATCC NSCLC, 15.5%; in the assay with 786-0 renal it was 61.3%; in the assay on COLO 205 colon it was 132%; with DU-145 prostate, 105%; in the assay with MALME-3M melanoma it was 263%. Also, the growth with MDA-MB-231 breast is 94%; in the assay with SF-268 CNS it was 100%; with SF-295 CNS it was 95.9%; in the assay on SF-539 CNS, 101%; in the assay on UACC-257 melanoma, -1.56% (active); in the assay on M14 melanoma, 87.7%.

`COc1ccc(-c2nc3sccn3c2/C=C/C(=O)c2cc(OC)c(OC)c(OC)c2)cc1`: the growth in the assay on NCI-H23 lung is 59.9%; with NCI-H226 lung, 87.4%; with NCI-H322M lung, 69.4%; with HOP-62 NSCLC, 79.1%; in the assay with NCI-H460 lung, 47%; with HOP-92 NSCLC it was -1.77% (active). Moreover, the growth with NCI-H522 lung was 5.02% (active); in the assay with A549/ATCC NSCLC, 60.4%; in the assay on 786-0 renal it was 78.3%; in the assay on COLO 205 colon, 79.2%; in the assay with DU-145 prostate, 75.7%; in the assay on K-562 leukemia it was 44.2%. Further, the growth was 53.3% in the assay with MALME-3M melanoma; 52.8% in the assay with MDA-MB-231 breast; 67.4% with SF-268 CNS; 54.6% with SF-295 CNS; 53% with SF-539 CNS; 69.1% with UACC-257 melanoma. Besides, in the assay on M14 melanoma, the growth is 63.6%.

For `Clc1nc(Cl)c2ncn(CCOCCn3cnc4c(Cl)nc(Cl)nc43)c2n1`, the growth with NCI-H23 lung is -78.5% (active); with NCI-H226 lung, -74.2% (active); in the assay on NCI-H322M lung, -97.1% (active); in the assay on HOP-62 NSCLC it was -71.8% (active); in the assay with NCI-H460 lung it was -62.8% (active); in the assay with HOP-92 NSCLC, -93.2% (active). Moreover, the growth with NCI-H522 lung is -85.4% (active); with A549/ATCC NSCLC, -76.2% (active); in the assay on 786-0 renal, -92.9% (active); in the assay on COLO 205 colon, -65.2% (active); in the assay with DU-145 prostate it was -99.1% (active); with K-562 leukemia it was -62.9% (active). Besides, the growth with MALME-3M melanoma is -73.2% (active); in the assay with MDA-MB-231 breast, -89.9% (active); in the assay with SF-268 CNS it was -83.3% (active); in the assay on SF-295 CNS, -91.9% (active); in the assay on SF-539 CNS, -89.9% (active); in the assay with UACC-257 melanoma, -89.7% (active). Besides, the growth in the assay with M14 melanoma is -84.9% (active).

On to `NC(=O)c1ncn(C2OC(CO)C(O)C2O)n1` (stereo not given), for which the growth is 89% in the assay with NCI-H23 lung; 87.6% in the assay on NCI-H226 lung; 86.5% in the assay with NCI-H322M lung; 71.8% in the assay with HOP-62 NSCLC; 104% in the assay on NCI-H460 lung; 79% with HOP-92 NSCLC. In addition, the growth with NCI-H522 lung was 79.6%; in the assay with A549/ATCC NSCLC it was 96.3%; in the assay on 786-0 renal, 91.6%; with COLO 205 colon, 94.4%; in the assay on DU-145 prostate it was 85.1%; in the assay with K-562 leukemia, 61.1%. The growth in the assay on MALME-3M melanoma is 93.8%; with MDA-MB-231 breast it was 103%; in the assay on SF-268 CNS it was 98%; with SF-295 CNS, 99.9%; in the assay on SF-539 CNS it was 97.6%; in the assay with UACC-257 melanoma, 97.7%. In the assay with M14 melanoma, the growth is 92.8%.

Turning to `COc1ccc(C2CC(n3nnnc3-c3ccccc3)=NN2)cc1` (stereo not given), the growth in the assay with NCI-H23 lung is 82%; in the assay with NCI-H226 lung, 75.1%; in the assay on NCI-H322M lung it was 69.9%; with HOP-62 NSCLC, 78.4%; in the assay on NCI-H460 lung it was 71.2%; with HOP-92 NSCLC, 80.1%. The growth in the assay with NCI-H522 lung was 47.1%; in the assay on A549/ATCC NSCLC, 60.2%; with COLO 205 colon, 91.8%; with DU-145 prostate, 70.5%; in the assay on K-562 leukemia, 15.6%; in the assay with MALME-3M melanoma, 73.9%. For the same molecule, the growth is 40.2% in the assay on MDA-MB-231 breast; 102% in the assay with RXF 393 renal; 75.4% with SF-268 CNS; 27.2% in the assay on SF-295 CNS; 37.9% in the assay with SF-539 CNS; 101% in the assay with UACC-257 melanoma. In addition, in the assay on M14 melanoma, the growth is 35.4%.

Consider `O=C(O)/C=C\C(=O)N1C/C(=C\c2ccccc2Cl)C(=O)/C(=C/c2ccccc2Cl)C1`, for which the growth is -24.9% (active) in the assay with NCI-H23 lung; -85% (active) in the assay on NCI-H226 lung; 4.69% (active) in the assay with NCI-H322M lung; -24% (active) in the assay on HOP-62 NSCLC; -40.9% (active) in the assay with NCI-H460 lung; 2.77% (active) in the assay with HOP-92 NSCLC. Also, the growth was -87.2% (active) with NCI-H522 lung; 7.96% (active) with A549/ATCC NSCLC; -67.4% (active) in the assay with COLO 205 colon; -34.2% (active) in the assay with DU-145 prostate; 8.25% (active) in the assay on K-562 leukemia; 2.25% (active) in the assay on MALME-3M melanoma. Besides, the growth in the assay with MDA-MB-231 breast is -15.4% (active); in the assay on RXF 393 renal it was -95.8% (active); with SF-268 CNS, -33.7% (active); with SF-295 CNS it was -13% (active); in the assay with SF-539 CNS, -20.9% (active); in the assay with UACC-257 melanoma it was 67.3%. Besides, the growth in the assay with M14 melanoma is 12%.

Consider `COc1ccc(C2CC(c3cccc(Nc4ccncc4)c3)=NN2c2ccccc2)cc1` (stereo not given), for which the growth in the assay with NCI-H23 lung is 82.8%; with NCI-H226 lung, 94.7%; in the assay with NCI-H322M lung, 68.2%; with HOP-62 NSCLC, 43.9%; with NCI-H460 lung it was -40.8% (active); in the assay on HOP-92 NSCLC, 47.6%. The growth is 39.9% in the assay with NCI-H522 lung; -4.64% (active) with 786-0 renal; -55% (active) in the assay with COLO 205 colon; 42.2% in the assay with DU-145 prostate; 1.17% (active) with K-562 leukemia; -70% (active) in the assay with MALME-3M melanoma. For the same molecule, the growth in the assay with MDA-MB-231 breast was 62.5%; in the assay with SF-268 CNS it was 72.2%; with SF-295 CNS it was 64%; in the assay on SF-539 CNS, 59.7%; in the assay with UACC-257 melanoma, -35.6% (active); with M14 melanoma, -46% (active).
